Measured values as given in PMC5540273 (PLoS ONE, 2017).

What was measured:
Conditions in all cases: concentration: 1 μM, replicates: in singlicate; n = 1
MYO3A = system: MYO3A
MYO3B = system: MYO3B
NDR1 = system: T1, NDR1
T1 construct: gene STK38

NDR2 = system: NDR2
NEK10 = system: NEK10
NEK11 = system: NEK11
NEK1 = system: NEK1
NEK2 = system: NEK2
NEK3 = system: NEK3
NEK4 = system: NEK4
NEK5 = system: NEK5
NEK6 = system: NEK6
NEK7 = system: NEK7
NEK9 = system: NEK9
NIK = system: T2, NIK
T2 construct: gene MAP3K14

NIM1 = system: T3, NIM1
T3 construct: gene MGC42105

NLK = system: NLK
OSR1 = system: T4, OSR1
T4 construct: gene OXSR1

PAK1 = system: PAK1
PAK2 = system: PAK2
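Further: KINOMEscan kinase panel screen.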

Row | Structure (SMILES) | %Inh (MYO3A) [%] | %Inh (MYO3B) [%] | %Inh (NDR1) [%] | %Inh (NDR2) [%] | %Inh (NEK10) [%] | %Inh (NEK11) [%] | %Inh (NEK1) [%] | %Inh (NEK2) [%] | %Inh (NEK3) [%] | %Inh (NEK4) [%] | %Inh (NEK5) [%] | %Inh (NEK6) [%] | %Inh (NEK7) [%] | %Inh (NEK9) [%] | %Inh (NIK) [%] | %Inh (NIM1) [%] | %Inh (NLK) [%] | %Inh (OSR1) [%] | %Inh (PAK1) [%] | %Inh (PAK2) [%]
1 | CNCc1ccc2nc(NC(=O)c3ccc(C(C)(C)C)cc3)cn2c1 | 2 | 0 | 34 | 3 | 20 | 34 | 28 | 2 | 18 | 7 | 0 | 2 | 10 | 3 | 28 | 3 | 1 | 22 | 7 | 26
2 | COc1ccc(CSc2nnc(-c3ccc4ncsc4c3)o2)cc1C(F)(F)F | 15 | 6 | 0 | 10 | 8 | 0 | 10 | 0 | 29 | 0 | 0 | 0 | 0 | 0 | 0 | 0 | 0 | 0 | 16 | 16
3 | COc1ccc(Nc2nccc(-c3ccc(NC(=O)c4cc5cc(F)ccc5[nH]4)cc3)n2)cc1 [GSK1229496] | 0 | 0 | 7 | 2 | 0 | 17 | 0 | 0 | 0 | 0 | 14 | 0 | 0 | 0 | 30 | 0 | 23 | 8 | 0 | 0
4 | Nc1cccc(-c2ccc3c(N)n[nH]c3c2)n1 [GSK2192730] | 15 | 0 | 23 | 0 | 0 | 0 | 18 | 7 | 9 | 0 | 9 | 0 | 0 | 17 | 1 | 0 | 0 | 3 | 16 | 5
5 | O=C1NC(=O)C(c2ccc(Cl)cc2)=C1Nc1ccc(O)cc1 [SB-340867] | 0 | 0 | 14 | 12 | 0 | 0 | 0 | 0 | 0 | 0 | 0 | 0 | 11 | 0 | 0 | 0 | 0 | 0 | 0 | 7
6 | NS(=O)(=O)c1cccc(N/C=C2\C(=O)Nc3ccc(S(=O)(=O)Cc4c(Cl)cccc4Cl)cc32)c1 [GSK398099] | 14 | 0 | 0 | 0 | 0 | 0 | 10 | 21 | 10 | 0 | 26 | 0 | 0 | 13 | 2 | 0 | 20 | 9 | 0 | 0
7 | Cc1ccc(NC(=O)Nc2ccccc2)cc1-c1ccc(C(=O)Nc2ccncc2)cc1 [GSK1398471] | 0 | 0 | 24 | 0 | 10 | 0 | 15 | 0 | 0 | 0 | 4 | 0 | 0 | 23 | 0 | 0 | 51 | 14 | 20 | 13
8 | Fc1ccc(-c2nn3cccc(F)c3c2-c2ccncc2)cc1 [GW475620] | 0 | 7 | 0 | 0 | 1 | 0 | 0 | 0 | 0 | 0 | 0 | 2 | 1 | 0 | 37 | 21 | 61 | 2 | 0 | 3
9 | CS(=O)(=O)Cc1ccc(Nc2nccc(-c3c(-c4cccc(NC(=O)C5CCCCC5)c4)nn4ncccc34)n2)cc1 [GSK350559] | 0 | 0 | 0 | 17 | 22 | 15 | 0 | 10 | 32 | 25 | 15 | 4 | 18 | 0 | 0 | 32 | 1 | 22 | 7 | 8
10 | CN1c2ccc(-c3ccc(C(N)=O)cc3)cc2-c2[nH]ncc2S1(=O)=O | 0 | 11 | 26 | 3 | 0 | 0 | 0 | 0 | 35 | 0 | 0 | 0 | 0 | 0 | 12 | 0 | 8 | 0 | 11 | 22
11 | Cc1c(Cn2c3ccccc3n3c(=O)cc(N4CCOCC4)nc23)cccc1C(F)(F)F [GSK2306394] | 0 | 0 | 0 | 58 | 0 | 0 | 0 | 23 | 0 | 0 | 0 | 0 | 17 | 9 | 61 | 7 | 0 | 3 | 12 | 7
12 | CC(=O)c1c(C)c2cnc(Nc3ccc(N4CCNCC4)cn3)nc2n(C2CCCC2)c1=O | 11 | 0 | 0 | 0 | 13 | 0 | 0 | 0 | 36 | 0 | 1 | 0 | 0 | 0 | 3 | 0 | 29 | 0 | 0 | 0
13 | CC(=O)c1cccc(NC(=O)NC2CCN(c3ccnc(Nc4ccc(F)cc4)n3)C2)c1 (centres unmarked) [GSK1379710] | 43 | 0 | 12 | 38 | 0 | 6 | 3 | 8 | 8 | 0 | 35 | 0 | 0 | 15 | 0 | 38 | 25 | 5 | 8 | 0
14 | COC(=O)C(Cc1ccccc1)NC(=O)NC1CCN(c2ccnc(Nc3ccc(F)cc3)n2)C1 (centres unmarked) [GSK1379714] | 0 | 20 | 13 | 14 | 14 | 44 | 0 | 0 | 1 | 0 | 12 | 0 | 0 | 17 | 50 | 33 | 6 | 5 | 9 | 5
15 | O=C(Nc1n[nH]c2nc(-c3cccs3)c(Br)cc12)C1CCCC1 [SB-743341] | 17 | 42 | 15 | 15 | 12 | 0 | 0 | 0 | 5 | 0 | 14 | 16 | 14 | 15 | 0 | 15 | 2 | 8 | 0 | 13
16 | COC(=O)C(NC(=O)NC1CCN(c2ccnc(Nc3ccc(F)cc3)n2)C1)c1ccccc1 (centres unmarked) [GSK1379712] | 0 | 0 | 14 | 32 | 0 | 0 | 2 | 0 | 9 | 0 | 6 | 0 | 0 | 16 | 4 | 37 | 2 | 0 | 0 | 1
17 | Cc1ccc(NC(=O)Nc2ccc(Cl)c(C(F)(F)F)c2)cc1-c1ccc(C(=O)Nc2ccncc2)cc1 [GSK1398470] | 60 | 0 | 23 | 0 | 2 | 0 | 0 | 23 | 2 | 17 | 11 | 12 | 2 | 20 | 0 | 0 | 21 | 35 | 19 | 19
18 | CC[C@@H]1CO[C@H](C(=O)Nc2ccccc2)CN1c1cc(-c2ccc3c(N)n[nH]c3c2)nc(NC)n1 [GSK2376236] | 19 | 0 | 0 | 5 | 0 | 0 | 0 | 10 | 4 | 0 | 19 | 0 | 0 | 19 | 0 | 0 | 17 | 14 | 15 | 7
19 | Cc1cnc(N)c(/C=C/c2cncc(C(=O)NCCc3ccc(Cl)cc3Cl)c2)c1.Cl [GSK190937] | 6 | 0 | 21 | 21 | 13 | 0 | 5 | 10 | 0 | 0 | 9 | 0 | 0 | 0 | 10 | 18 | 7 | 0 | 4 | 10
